In the supplement of paper PMC10849652:
Targets with a hit are over-represented here; the source holds about 7,900 in all. About 0.6% of all pairs of compound and target were hits. Values without a mark were called inactive.

Columns and labels:
Assay in all cases: log2 fold change, soluble protein after heating vs DMSO (PISA); higher = thermal stabilisation; K562 cells, 10 uM, 30 min; active = over 0.2 and 3.5 SD of the protein, either way, in both replicates (recomputed)
[1] = target: ZNF217 (UniProt O75362)
Procedure, shortened: (§1)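 Soluble protein was defined as the supernatant after 21,000xg for 90 min. It came from K562 cells at 2×10^6 cells/mL given 10 μM compound for 30 min, heated in aliquots for 3 min across 48°C-58°C, pooled, and extracted in PBS with 0.5% NP-40 at 4°C, and was quantified by TMTpro 16plex LC-MS/MS with equalised channel sums. Thermal stability against control samples, from duplicates, is reported as log2 fold change.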

[2] = target: ZNF239 (UniProt Q16600)
Procedure, shortened: as §1

[3] = target: ZNF277 (UniProt Q9NRM2)
ZNF277, sequence (Q9NRM2 whole entry, looked up): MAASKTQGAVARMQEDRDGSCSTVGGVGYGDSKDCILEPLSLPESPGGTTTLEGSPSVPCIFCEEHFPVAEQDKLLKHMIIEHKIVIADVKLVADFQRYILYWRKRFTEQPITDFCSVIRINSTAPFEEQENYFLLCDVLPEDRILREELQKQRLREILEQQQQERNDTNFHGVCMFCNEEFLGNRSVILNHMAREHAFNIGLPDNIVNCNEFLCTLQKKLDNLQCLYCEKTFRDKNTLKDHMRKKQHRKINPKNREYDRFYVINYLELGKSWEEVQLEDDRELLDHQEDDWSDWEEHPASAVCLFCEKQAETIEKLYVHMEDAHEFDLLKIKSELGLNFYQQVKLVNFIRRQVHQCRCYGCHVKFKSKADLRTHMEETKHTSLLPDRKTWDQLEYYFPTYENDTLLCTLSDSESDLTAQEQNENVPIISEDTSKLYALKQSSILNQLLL
Procedure, shortened: as §1

[4] = target: ZNF511 isoform 1 (UniProt Q8NB15)
ZNF511 isoform 1, sequence (Q8NB15 whole entry, looked up, canonical isoform): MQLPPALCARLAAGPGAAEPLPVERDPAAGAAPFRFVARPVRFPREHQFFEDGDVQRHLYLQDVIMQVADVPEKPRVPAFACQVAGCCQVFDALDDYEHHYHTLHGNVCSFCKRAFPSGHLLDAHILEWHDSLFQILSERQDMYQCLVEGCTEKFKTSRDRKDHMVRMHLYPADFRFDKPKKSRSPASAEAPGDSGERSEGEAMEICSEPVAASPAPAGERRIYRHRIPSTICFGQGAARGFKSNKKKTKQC
Procedure, shortened: as §1

[5] = target: ZNF512 (UniProt Q96ME7)
ZNF512, sequence (Q96ME7 whole entry, looked up): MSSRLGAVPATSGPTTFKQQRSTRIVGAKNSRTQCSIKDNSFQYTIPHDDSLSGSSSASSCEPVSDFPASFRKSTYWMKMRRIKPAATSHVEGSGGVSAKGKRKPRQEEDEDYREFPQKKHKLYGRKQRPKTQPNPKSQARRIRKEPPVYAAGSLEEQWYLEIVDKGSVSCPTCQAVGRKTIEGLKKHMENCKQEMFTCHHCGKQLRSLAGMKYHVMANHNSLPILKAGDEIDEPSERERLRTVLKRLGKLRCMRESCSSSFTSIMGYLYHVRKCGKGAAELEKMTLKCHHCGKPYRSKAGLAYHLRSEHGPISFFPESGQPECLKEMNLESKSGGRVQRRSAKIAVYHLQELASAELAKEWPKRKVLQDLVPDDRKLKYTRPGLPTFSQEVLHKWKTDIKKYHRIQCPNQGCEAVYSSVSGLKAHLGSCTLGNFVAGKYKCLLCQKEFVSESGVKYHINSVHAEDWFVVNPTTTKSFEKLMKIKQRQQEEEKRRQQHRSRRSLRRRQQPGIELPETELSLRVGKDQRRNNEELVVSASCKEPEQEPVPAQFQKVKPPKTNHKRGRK
Procedure, shortened: as §1

[6] = target: ZNF579 (UniProt Q8NAF0)
ZNF579, sequence (Q8NAF0 whole entry, looked up): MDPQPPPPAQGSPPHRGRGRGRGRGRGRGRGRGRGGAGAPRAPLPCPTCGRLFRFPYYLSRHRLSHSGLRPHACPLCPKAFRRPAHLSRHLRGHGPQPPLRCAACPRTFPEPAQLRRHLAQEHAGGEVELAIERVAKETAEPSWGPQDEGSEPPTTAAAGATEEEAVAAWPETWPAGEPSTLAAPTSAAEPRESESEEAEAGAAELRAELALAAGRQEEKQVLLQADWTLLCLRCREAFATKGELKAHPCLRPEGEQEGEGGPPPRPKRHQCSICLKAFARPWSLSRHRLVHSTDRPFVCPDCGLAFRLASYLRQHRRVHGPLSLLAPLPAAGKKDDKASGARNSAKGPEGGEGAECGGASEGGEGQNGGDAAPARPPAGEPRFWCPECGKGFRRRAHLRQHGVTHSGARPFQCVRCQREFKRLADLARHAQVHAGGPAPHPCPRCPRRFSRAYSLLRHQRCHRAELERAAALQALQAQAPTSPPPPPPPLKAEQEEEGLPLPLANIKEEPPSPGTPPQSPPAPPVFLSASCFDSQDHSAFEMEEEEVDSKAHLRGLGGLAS
Procedure, shortened: as §1

[7] = target: ZNF609 (UniProt O15014)
ZNF609, sequence (O15014 whole entry, looked up): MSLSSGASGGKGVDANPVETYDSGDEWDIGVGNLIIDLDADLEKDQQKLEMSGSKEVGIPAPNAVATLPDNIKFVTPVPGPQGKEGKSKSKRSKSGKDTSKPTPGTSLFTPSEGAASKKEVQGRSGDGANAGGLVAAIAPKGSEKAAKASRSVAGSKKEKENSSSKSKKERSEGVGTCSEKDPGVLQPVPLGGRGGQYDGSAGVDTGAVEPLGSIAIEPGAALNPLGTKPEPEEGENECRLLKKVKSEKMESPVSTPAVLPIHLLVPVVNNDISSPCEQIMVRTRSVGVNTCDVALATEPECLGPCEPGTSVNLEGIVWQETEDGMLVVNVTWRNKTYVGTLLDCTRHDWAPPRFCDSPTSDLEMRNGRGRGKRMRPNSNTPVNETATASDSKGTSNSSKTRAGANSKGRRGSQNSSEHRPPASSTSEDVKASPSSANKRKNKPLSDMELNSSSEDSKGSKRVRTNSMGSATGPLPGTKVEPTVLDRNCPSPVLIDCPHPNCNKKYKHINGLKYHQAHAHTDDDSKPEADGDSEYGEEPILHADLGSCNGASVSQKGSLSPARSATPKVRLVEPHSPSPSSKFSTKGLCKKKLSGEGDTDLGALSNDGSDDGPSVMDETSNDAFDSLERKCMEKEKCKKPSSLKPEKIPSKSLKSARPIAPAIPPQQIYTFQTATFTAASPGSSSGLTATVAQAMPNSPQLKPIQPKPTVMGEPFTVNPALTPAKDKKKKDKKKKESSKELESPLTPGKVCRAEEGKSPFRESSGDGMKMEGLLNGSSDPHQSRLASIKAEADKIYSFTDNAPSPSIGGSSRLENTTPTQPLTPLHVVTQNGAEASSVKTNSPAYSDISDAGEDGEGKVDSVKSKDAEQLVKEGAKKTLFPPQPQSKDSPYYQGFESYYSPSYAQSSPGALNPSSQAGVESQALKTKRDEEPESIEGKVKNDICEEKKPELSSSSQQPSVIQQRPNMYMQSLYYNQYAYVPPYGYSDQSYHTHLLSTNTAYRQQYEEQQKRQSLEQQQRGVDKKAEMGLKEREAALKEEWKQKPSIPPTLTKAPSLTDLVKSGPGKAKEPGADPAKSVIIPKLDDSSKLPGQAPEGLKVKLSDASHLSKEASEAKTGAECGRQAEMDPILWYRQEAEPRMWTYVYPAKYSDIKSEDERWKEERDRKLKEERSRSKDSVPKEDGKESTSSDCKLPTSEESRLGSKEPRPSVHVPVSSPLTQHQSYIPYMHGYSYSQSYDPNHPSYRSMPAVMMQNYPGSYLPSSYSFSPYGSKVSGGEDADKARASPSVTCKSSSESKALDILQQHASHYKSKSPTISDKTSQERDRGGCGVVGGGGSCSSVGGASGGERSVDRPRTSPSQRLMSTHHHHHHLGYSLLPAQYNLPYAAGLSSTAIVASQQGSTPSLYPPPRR
Procedure, shortened: as §1

[8] = target: ZNF622 (UniProt Q969S3)
ZNF622, sequence (Q969S3 whole entry, looked up): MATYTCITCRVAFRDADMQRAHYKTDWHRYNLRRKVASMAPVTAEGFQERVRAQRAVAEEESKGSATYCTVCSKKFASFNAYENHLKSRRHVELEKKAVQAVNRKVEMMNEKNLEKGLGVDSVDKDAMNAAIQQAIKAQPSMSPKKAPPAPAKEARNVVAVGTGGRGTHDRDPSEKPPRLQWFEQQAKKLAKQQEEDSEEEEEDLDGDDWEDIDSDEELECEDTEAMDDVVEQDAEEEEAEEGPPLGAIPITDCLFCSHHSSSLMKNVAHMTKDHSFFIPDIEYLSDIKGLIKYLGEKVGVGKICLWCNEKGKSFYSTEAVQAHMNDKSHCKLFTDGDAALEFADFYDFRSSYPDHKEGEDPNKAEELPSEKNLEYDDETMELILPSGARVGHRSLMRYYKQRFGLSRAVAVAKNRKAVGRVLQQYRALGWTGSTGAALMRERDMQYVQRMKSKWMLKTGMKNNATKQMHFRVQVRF
Procedure, shortened: as §1

[9] = target: ZRANB2 (UniProt O95218)
ZRANB2, sequence (O95218 whole entry, looked up): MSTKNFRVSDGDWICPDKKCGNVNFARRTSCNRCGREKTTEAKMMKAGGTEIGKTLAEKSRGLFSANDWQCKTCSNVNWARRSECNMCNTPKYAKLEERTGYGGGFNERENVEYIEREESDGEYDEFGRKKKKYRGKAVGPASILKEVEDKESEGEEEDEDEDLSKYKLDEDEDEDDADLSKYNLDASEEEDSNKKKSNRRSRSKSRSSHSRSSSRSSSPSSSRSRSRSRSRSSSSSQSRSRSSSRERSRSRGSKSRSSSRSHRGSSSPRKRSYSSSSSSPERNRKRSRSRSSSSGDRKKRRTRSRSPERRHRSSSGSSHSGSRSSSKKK
Procedure, shortened: as §1

[10] = target: ZW10 (UniProt O43264)
ZW10, sequence (O43264 whole entry, looked up): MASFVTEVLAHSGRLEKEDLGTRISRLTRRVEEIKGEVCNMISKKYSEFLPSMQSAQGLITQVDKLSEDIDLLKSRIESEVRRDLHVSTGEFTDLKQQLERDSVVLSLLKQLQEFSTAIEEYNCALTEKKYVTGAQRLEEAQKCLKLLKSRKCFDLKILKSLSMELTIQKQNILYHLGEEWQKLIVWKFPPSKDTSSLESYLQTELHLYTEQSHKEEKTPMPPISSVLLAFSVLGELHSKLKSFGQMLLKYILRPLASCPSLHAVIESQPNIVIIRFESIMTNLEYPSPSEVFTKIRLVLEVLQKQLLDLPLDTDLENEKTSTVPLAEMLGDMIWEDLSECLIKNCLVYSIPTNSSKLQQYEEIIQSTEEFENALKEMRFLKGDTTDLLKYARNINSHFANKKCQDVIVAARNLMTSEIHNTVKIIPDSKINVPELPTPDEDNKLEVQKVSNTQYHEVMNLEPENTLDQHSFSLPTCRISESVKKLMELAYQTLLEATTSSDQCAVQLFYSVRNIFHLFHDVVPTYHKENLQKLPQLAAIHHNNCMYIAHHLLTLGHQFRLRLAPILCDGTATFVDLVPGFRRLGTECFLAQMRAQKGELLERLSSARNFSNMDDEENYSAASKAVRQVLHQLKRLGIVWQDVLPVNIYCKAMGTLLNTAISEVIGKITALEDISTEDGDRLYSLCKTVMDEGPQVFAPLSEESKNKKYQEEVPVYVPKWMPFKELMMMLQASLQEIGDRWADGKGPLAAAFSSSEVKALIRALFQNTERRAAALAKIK
Procedure, shortened: as §1

[11] = target: ZWILCH (UniProt Q9H900)
Procedure, shortened: as §1

[12] = target: ZYG11B (UniProt Q9C0D3)
Procedure, shortened: as §1

[13] = target: ZNF580 (UniProt Q9UK33)
ZNF580, sequence (Q9UK33 whole entry, looked up): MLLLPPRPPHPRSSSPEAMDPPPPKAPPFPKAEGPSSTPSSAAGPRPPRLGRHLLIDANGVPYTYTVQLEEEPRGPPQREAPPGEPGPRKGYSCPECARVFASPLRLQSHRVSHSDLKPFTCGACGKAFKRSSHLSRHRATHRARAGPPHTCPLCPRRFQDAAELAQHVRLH
Procedure, shortened: as §1

Row | SMILES | log2 fold change [1] | log2 fold change [2] | log2 fold change [3] | log2 fold change [4] | log2 fold change [5] | log2 fold change [6] | log2 fold change [7] | log2 fold change [8] | log2 fold change [9] | log2 fold change [10] | log2 fold change [11] | log2 fold change [12] | log2 fold change [13]
1 | C/C(=N\NC(=O)c1cccc(S(=O)(=O)N2CCOCC2)c1)c1cc(Cl)ccc1O | 0.074 | 0.019 | -0.031 | -0.402 (active) | -0.085 | 0.147 | -0.048 | 0.015 | -0.067 | 0.075 | 0.038 | 0.006 | –
2 | COc1cc(C(=O)O)ccc1NC(=O)[C@@H]1N[C@@H](CC(C)(C)C)[C@](C#N)(c2ccc(Cl)cc2F)[C@H]1c1cccc(Cl)c1F [idasanutlin] | -0.027 | -0.031 | -0.003 | 0.128 | 0.3 | -0.116 | 0.021 | -0.031 | 0.024 | -0.035 | -0.051 | 0.01 | –
3 | Cc1ncc(-c2ccnc(Nc3ccc(S(C)(=O)=O)cc3)n2)n1C(C)C | -0.046 | 0.275 | 0.017 | 0.015 | -0.072 | -0.054 | -0.102 | 0.013 | -0.027 | 0 | 0.071 | 0.037 | –
4 | C[C@@H]1COCCN1c1cc(C2(S(C)(=O)=O)CC2)nc(-c2cccc3[nH]ccc23)n1 | -0.099 | -0.065 | -0.566 | 0.105 | 0.007 | -0.114 | -0.064 | 0.067 | 0.001 | -0.029 | -0.04 | -0.008 | –
5 | CC[C@H](C)n1cc(C)c2c(C(=O)NCc3c(C)cc(C)[nH]c3=O)cc(-c3ccc(N4CCNCC4)nc3)cc21 | 0.045 | -0.096 | 0.02 | -0.058 | -0.002 | 0.167 | 0.076 | -0.012 | 0 | 0.077 | 0.048 | 0.101 | –
6 | Cc1cn(-c2cc(NC(=O)c3ccc(C)c(Nc4nccc(-c5cccnc5)n4)c3)cc(C(F)(F)F)c2)cn1 [nilotinib] | -0.082 | -0.022 | -0.207 | -0.17 | -0.031 | 0.105 | 0.03 | 0.046 | 0.052 | -0.088 | -0.047 | 0.025 | –
7 | CC(=O)c1cnc2ccc(-c3cc(Cl)c(O)c(Cl)c3)nc2c1N[C@H]1CC[C@H](CN(C)C)CC1 | -0.125 | -0.439 | -0.017 | -0.005 | -0.15 | -0.187 | -0.071 | 0.096 | 0.017 | 0.011 | 0.004 | 0.004 | –
8 | NC(=O)c1cnc(N[C@@H]2CCCC[C@@H]2N)nc1Nc1cccc(-n2nccn2)c1 | -0.053 | -0.092 | 0.067 | -0.066 | -0.005 | 0.067 | 0.015 | -0.002 | 0.002 | -0.027 | -0.085 | 0.022 | –
9 | COc1cc(Nc2ncc3c(n2)-c2ccc(Cl)cc2C(c2c(F)cccc2OC)=NC3)ccc1C(=O)O [alisertib] | -0.092 | -0.004 | 0.028 | 1.14 | -0.286 | -0.082 | -0.021 | -0.028 | -0.058 | 0.031 | -0.024 | -0.155 | –
10 | CCCS(=O)(=O)Nc1ccc(F)c(C(=O)c2c[nH]c3ncc(Cl)cc23)c1F | 0.688 (active) | -0.02 | 0.028 | 0.014 | – | -0.085 | 0.036 | 0.023 | -0.02 | 0.053 | 0.016 | -0.043 | 0.069
11 | NCC(=O)Nc1ccc(-n2nc(C(F)(F)F)cc2-c2ccc3c(ccc4ccccc43)c2)cc1 | -0.081 | -0.027 | -0.148 | -0.005 | – | 0.085 | -0.076 | -0.016 | 0.067 | -0.007 | -0.068 | -0.045 | -0.038
12 | Cc1ccc(NC(=O)c2ccc(CN3CC[C@H](N(C)C)C3)c(C(F)(F)F)c2)cc1Nc1nccc(-c2cncnc2)n1 [bafetinib] | -0.057 | -0.452 | 0.246 | -0.098 | – | 0.107 | -0.233 | 0.021 | -0.014 | 0.003 | -0.031 | -0.272 (active) | –
13 | CNC(=O)c1ccc(Nc2ncc(C(F)(F)F)c(NCc3nccnc3N(C)S(C)(=O)=O)n2)cc1 [defactinib] | -0.145 | -0.014 | 0.161 | -0.128 | – | 0.019 | -0.046 | 0.057 | -0.046 | -0.083 | -0.007 | -0.058 | -0.099
14 | Cc1ccc(NC(=O)c2cccc(N(C)C)c2)cc1NC(=O)c1ccc(O)cc1 | 0.006 | 0.143 | -0.097 | 0.012 | – | -0.183 | 0.162 | -0.036 | -0.012 | -0.043 | 0.238 | -0.018 | –
15 | Cc1ccc(C(=O)N(CCCN)[C@@H](c2nc3cc(Cl)ccc3c(=O)n2Cc2ccccc2)C(C)C)cc1 [ispinesib] | -0.064 | -0.074 | -0.27 | 0.296 | – | 0.029 | 0.014 | 0.062 | 0.005 | -0.179 | -0.045 | 0.041 | –
16 | CCn1c(C(=O)N(C2CC2)C2CC2)cc2c3c(ncn3C)c(Nc3cc(C)n(C)n3)nc21 | -0.034 | 0.004 | -0.188 | – | 0.128 | 0.002 | 0.007 | 0.005 | 0.014 | -0.06 | 0.021 | -0.017 | –
17 | NC(=O)c1ccc2nc(-c3ccc(Oc4ccc(Cl)cc4)cc3)[nH]c2c1 | 0.015 | 0.248 | -0.104 | – | -0.014 | 0.042 | 0.029 | 0.007 | -0.015 | -0.005 | -0.028 | 0 | –
18 | Cc1ccc2c(=O)c3ccccc3n(CCCN)c2c1C | -0.142 | 0.011 | -0.126 | 0.17 | – | -0.168 | 0.205 | -0.285 (active) | -0.399 (active) | 0.013 | 0.013 | 0.009 | -0.196
19 | Oc1cc(-c2nc(-c3ccccc3)[nH]c2-c2ccncc2)ccc1Cl | -0.014 | 0.044 | -0.004 | 0.018 | – | -0.025 | 0.01 | 0.016 | -0.073 | -0.034 | -0.002 | 0.015 | –
20 | CN(C)CC(=O)Nc1ccc2[nH]c(=O)c3ccccc3c2c1 | 0.06 | -0.1 | -0.003 | 0.068 | – | -0.026 | 0.047 | -0.024 | -0.048 | 0.013 | 0.051 | -0.003 | 0.046
21 | CN1CCc2c(c3ccccc3n2Cc2ccc(C(=O)NO)cc2)C1 [Tubastatin A] | -0.086 | 0.091 | 0.275 | -0.089 | – | 0.095 | -0.126 | 0.018 | -0.032 | 0.031 | -0.028 | 0.04 | -0.08
22 | Cn1cncc1[C@@](N)(c1ccc(Cl)cc1)c1ccc2c(c1)c(-c1cccc(Cl)c1)cc(=O)n2C [tipifarnib] | -0.152 | 0.178 | 0.044 | 0.062 | – | 0 | 0 | -0.048 | -0.001 | -0.087 | -0.01 | 0.089 | -0.204
